These results are taken from PubChem BioAssay (NCATS).

Values joined by “and” are separate entries in the source; they are usually repeats but may differ in a detail not shown here. Equal values may be shown once. Results filed as inconclusive are left out. Active and inactive are the calls of the source. Unless noted, the call rests on the fitted dose curve; in most records, active means well fitted curve in the direction sought with a large enough effect; inconclusive means small, poorly fitted or top-dose-only effect, or another doubt; inactive means no such curve, though single readings can be large; an effect the other way counts as inactive or inconclusive.

Assay [1] addresses Estrogen receptor (Homo sapiens) (UniProt P03372). Briefly: qHTS assay for small molecule antagonists of estrogen receptor alpha signaling (AID 588513; active means well fitted curve in the direction sought with a large enough effect in the signal ratio, with a control signal flat, not every such curve was filed as active; the % refers to the signal ratio; further: potency means the concentration at half of the fitted maximal effect). A digest of the protocol:
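Beta-lactamase reporter, antagonist mode, HEK 293 GripTite cells; 0.5nM E2 stimulus, 18 h, 37 C; CCF4 dye 2 h RT; fluorescence. IC50 and efficacy from Hill fits, normalized to E2 and DMSO.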
On the technique in general: qHTS replaces the single test concentration by a dilution series.

Assay [2] shares this target. Briefly: qHTS assay for small molecule agonists of estrogen receptor alpha signaling (AID 588514; calls by dose curve;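 further: 0% = vehicle only and 100% = reference agonist; nearly all actives have a fitted effect of over 70% in size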). In a few lines:
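EC50 and efficacy came from Hill fits of beta-lactamase reporter signal (CCF4 dye, 2 h at room temperature) scaled between DMSO and 20 nM 17-beta-estradiol. Agonist mode: HEK293 ER-alpha-UAS-bla cells in charcoal/dextran-stripped serum medium, 18 h compound exposure at 37 C.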

In assay [3] the target is Peroxisome proliferator-activated receptor delta (Homo sapiens) (UniProt Q03181). Briefly: qHTS assay for small molecule agonists of peroxisome proliferator-activated receptor delta signaling (AID 588534; calls by dose curve;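 further: 0% = DMSO basal wells and 100% = positive control agonist at 10 µM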). A digest of the protocol:
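Agonist-mode beta-lactamase reporter readout (CCF4 dye, 2 h at RT) after 18 h at 37 °C exposure to a titration; Hill-equation fitting gave EC50 and maximal response.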

The target of assay [4] is Peroxisome proliferator-activated receptor gamma (Homo sapiens) (UniProt P37231). Briefly: qHTS assay for small molecule agonists of peroxisome proliferator-activated receptor gamma signaling (AID 588536; active means well fitted curve in the direction sought with a large enough effect in the signal ratio, with a control signal flat, not every such curve was filed as active; the % refers to the signal ratio;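 further: 0% = DMSO basal wells and 100% = rosiglitazone at 2 µM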). In a few lines:
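This is an agonist-mode beta-lactamase reporter assay in HEK293 PPAR-gamma-UAS-bla cells with 1% charcoal/dextran FBS. Compound titrations ran 16 h at 37 C before CCF4 detection. EC50 and efficacy are Hill fits scaled to 2 uM rosiglitazone (100%) and DMSO basal.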

The target of assay [5] is Vitamin D3 receptor (Homo sapiens) (UniProt P11473). Briefly: qHTS assay for small molecule agonists of vitamin D receptor signaling (AID 588543; calls by dose curve;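 further: 0% = DMSO basal and 100% = reference agonist control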). In a few lines: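 β-lactamase reporter, VDR-UAS-bla HEK293T, agonist mode. Cells plated 5 h at 37 °C, compound titration 16 h at 37 °C, CCF4 dye 2 h RT, ratio 460/530 nm. Hill fit → EC50, efficacy vs 50 nM 1α,25-(OH)2D3.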
Assay [6] deals with Retinoic acid receptor RXR-alpha (Homo sapiens) (UniProt P19793). Briefly: qHTS assay for small molecule agonists of retinoid X receptor alpha signaling (AID 588544; calls by dose curve;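 further: 0% = DMSO basal wells and 100% = reference agonist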).
The target in assay [7] is Thyroid hormone receptor beta (Homo sapiens) (UniProt P10828). Briefly: qHTS assay for small molecule agonists of thyroid hormone receptor beta signaling (AID 588545; calls by dose curve). A digest of the protocol: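 In this cell-based screen, titrated compounds act on HEK 293 cells held in medium with 2% charcoal/dextran FBS, NEAA and pyruvate for 18 hrs at 37 C. Responses are expressed relative to T3 (10 nM) as 100% and basal DMSO as 0%.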

Assay [8] shares this target. Briefly: qHTS assay for small molecule antagonists of thyroid hormone receptor beta signaling (AID 588547; active means well fitted inhibition curve with a large enough effect in the signal ratio, with a control signal flat, not every such curve was filed as active; the % refers to the signal ratio;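 further: cells stimulated with 0.4 nM T3 agonist during compound exposure; series mostly up to about 77 µM; on the % scale 0 is the no-effect control and ±100 the full control effect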). As to conditions: TR-UAS-bla HEK293, beta-lactamase ratio, antagonist mode, 18 h. In a few lines: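 TR-UAS-bla GripTite HEK293 cells in 2% charcoal/dextran FBS medium were preincubated 4 h at 37 C, given compound (0.59 nM to 92 uM) plus 0.4 nM T3 (final) for 18 h, then CCF4 for 2 h at RT; Hill fit gave IC50.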

The nature of assay [9]: qHTS assay for small molecule activators of the p53 signaling pathway (AID 651743; active means well fitted activation curve with a large enough effect in the signal ratio, not every such curve was filed as active; the % refers to the signal ratio; further: series mostly up to about 92 µM; % of control where 0% means no effect). The note with it: HCT-116 p53RE-bla, beta-lactamase FRET ratio, 16 h; activation: stronger effect = higher value. In a few lines:
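Agonist-mode quantitative HTS in HCT-116 cells carrying a p53-response-element beta-lactamase reporter; 16 h compound treatment at 37 C, then FRET substrate loading for 2 h at room temperature and fluorescence read.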

The nature of assay [10]: qHTS assay for environmental chemicals that activate the Aryl hydrocarbon Receptor (AhR) signaling pathway (AID 651777). Further: % of control where 0% means no effect; nearly all actives have a fitted effect of over 15% in size. As to conditions: 1A2-DRE human hepatoma cells, luciferase, 24 h; activation: stronger effect = higher value. A digest of the protocol:
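Quantitative HTS in stably transfected human liver-derived cells whose luciferase gene sits downstream of the CYP1A2 promoter and dioxin response element. After 24 hr exposure at 37 C, One-Glo luminescence was measured.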

The target of assay [11] is Peroxisome proliferator-activated receptor alpha (Homo sapiens) (UniProt Q07869). Briefly: qHTS assay for small molecule agonists of the peroxisome proliferator-activated receptor alpha (PPARalpha) signaling pathway (AID 651778). Further: % of control where 0% means no effect. The note with it: PathHunter PPARalpha complementation, chemiluminescence, 6 h; max response: stronger effect = higher value. In a few lines: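 Cells plated at 2,000/well and held overnight at 37 C, 5% CO2, then compound added by pin tool for 6 hr; after PathHunter detection reagent and 60 min at room temperature, chemiluminescence from enzyme complementation was read.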

Assay [12] in a line: qHTS assay for small molecule agonists of the antioxidant response element (ARE) signaling pathway measured by Nrf2-dependant transcriptional activity (AID 720636; active means well fitted curve in the direction sought with a large enough effect in the repeat runs; an effect the other way counts as inactive or inconclusive; further: % of control where 0% means no effect). A digest of the protocol:
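Quantitative HTS format in HepG2 cells stably expressing an ARE-luciferase reporter; 16 hr compound treatment at 37 C, luciferase signal detected with ONE-Glo.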

Assay [13] is described as follows: qHTS assay for small molecule agonists of the antioxidant response element (ARE) signaling pathway measured by Nrf2-dependant transcriptional activity - cell viability counter screen (AID 720653; active means well fitted curve in the direction sought with a large enough effect in the repeat runs; an effect the other way counts as inactive or inconclusive; further: on the % scale 0 is the no-effect control and ±100 the full control effect). The note with it: ARE-bla HepG2 viability, CellTiter-Glo ATP luminescence, 16 h; max response: stronger effect = lower value. In a few lines:
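ARE-bla HepG2 cells (2,000/well) rested 5 hrs at 37C/5% CO2, then exposed to compounds in DMSO for 16 hrs. Viability was read in the same wells as intracellular ATP by luminescence, 30 min at room temperature after reagent addition.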

Assay [14] in a line: qHTS assay for cell viability of the p53RE-bla HCT-116 cell line (AID 743292). Further: on the % scale 0 is the no-effect control and ±100 the full control effect; nearly all actives have a fitted effect of over 55% in size. A digest of the protocol:
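Viability of compound-treated p53RE-bla HCT-116 cells is taken from ATP-dependent luciferase luminescence. Treatment lasts 16 h at 37 C after a 5 h settling period; detection follows 30 min at room temperature.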

Assay [15] has as its target Peroxisome proliferator-activated receptor gamma (Homo sapiens) (UniProt P37231). Briefly: qHTS assay for small molecule antagonists of peroxisome proliferator-activated receptor gamma signaling (AID 588537; active means well fitted inhibition curve with a large enough effect in the signal ratio, with a control signal flat, not every such curve was filed as active; the % refers to the signal ratio;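 further: reporter cells co-stimulated with 50 nM rosiglitazone agonist during compound treatment; % of control where 0% means no effect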). In a few lines: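 Compounds are tested as concentration series for inhibition of rosiglitazone-driven (50 nM) reporter expression in GeneBLAzer PPAR-gamma-UAS-bla HEK293 cells. After 16 h at 37 C, CCF4 substrate is added for 2 h at room temperature and blue/green fluorescence is measured.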

The nature of assay [16]: qHTS assay for small molecule antagonists of retinoid X receptor alpha signaling (AID 588546; active means well fitted inhibition curve with a large enough effect in the signal ratio, with a control signal flat, not every such curve was filed as active; the % refers to the signal ratio;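 further: cells stimulated with 9-cis-retinoic acid as agonist; on the % scale 0 is the no-effect control and ±100 the full control effect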). The note with it: HEK293T RXRa-UAS-bla, beta-lactamase ratio, antagonist mode; measured here: W530 green channel, cytotoxicity proxy. A digest of the protocol: (§1)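 Beta-lactamase reporter inhibition, read as CCF4 fluorescence ratio (ex 405, em 460/530 nm) after 2 h at RT. HEK293T UAS-bla cells, 2500/well, were stimulated with 9-cis-RA at 500 or 100 nM final alongside test compound for 18 h at 37 C.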

Assay [17] addresses Retinoic acid receptor RXR-alpha (Homo sapiens) (UniProt P19793). Described as above. As to conditions: HEK293T RXRa-UAS-bla, beta-lactamase ratio, antagonist mode. In a few lines:
as §1

Assay [18] is described as follows: qHTS assay for cell viability of HEK293 cells (AID 743288). Further: on the % scale 0 is the no-effect control and ±100 the full control effect; nearly all actives have a fitted effect of over 50% in size. As to conditions: ATP luminescence (CellTiter-Glo), 18 h; max response: stronger effect = lower value. In a few lines:
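ATP luminescence (CellTiter-Glo) reports metabolically competent cell number after parental HEK293 cells, 2,000/well, were treated with DMSO-dissolved compounds for 18 h at 37 C; reagent incubation 30 min, room temperature.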

Assay [19] addresses Nuclear receptor subfamily 1 group I member 2 (Rattus norvegicus) (UniProt Q9R1A7). Briefly: qHTS assay for small molecule activators of the rat pregnane X receptor (rPXR) signaling pathway (AID 651751; call rule not given here; further: 0% is about no effect). As to conditions: rPXR reporter cells, luciferase (One-Glo), 24 h.
The target in assay [20] is Vitamin D3 receptor (Homo sapiens) (UniProt P11473). Briefly: qHTS assay for small molecule antagonists of vitamin D receptor signaling (AID 588541; calls by dose curve;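 further: receptor activated by calcitriol during compound treatment; series mostly up to about 77 µM; on the % scale 0 is the no-effect control and ±100 the full control effect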). In a few lines:
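VDR-UAS-bla HEK293T cells (2000/well, 2% charcoal-stripped FBS) were treated with titrated compounds plus 1-alpha,25-dihydroxyvitamin D3 (50 nM or 3 nM final) for 16 h at 37 C. CCF4 beta-lactamase fluorescence was read; Hill fits gave IC50.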

Sequence of Retinoic acid receptor RXR-alpha (Homo sapiens) (P19793 whole entry, looked up): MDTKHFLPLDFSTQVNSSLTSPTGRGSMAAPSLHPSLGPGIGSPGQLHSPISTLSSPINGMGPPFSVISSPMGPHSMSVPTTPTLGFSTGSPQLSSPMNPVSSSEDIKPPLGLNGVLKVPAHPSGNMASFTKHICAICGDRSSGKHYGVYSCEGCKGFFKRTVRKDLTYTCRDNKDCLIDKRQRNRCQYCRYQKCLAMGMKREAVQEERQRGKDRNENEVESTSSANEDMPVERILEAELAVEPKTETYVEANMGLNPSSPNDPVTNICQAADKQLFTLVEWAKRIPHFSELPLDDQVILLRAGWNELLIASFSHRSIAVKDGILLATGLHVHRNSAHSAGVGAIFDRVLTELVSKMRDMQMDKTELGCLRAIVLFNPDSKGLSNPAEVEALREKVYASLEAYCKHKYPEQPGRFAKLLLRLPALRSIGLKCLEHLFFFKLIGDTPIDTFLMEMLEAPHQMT
Sequence of Estrogen receptor (Homo sapiens) (P03372 whole entry, looked up): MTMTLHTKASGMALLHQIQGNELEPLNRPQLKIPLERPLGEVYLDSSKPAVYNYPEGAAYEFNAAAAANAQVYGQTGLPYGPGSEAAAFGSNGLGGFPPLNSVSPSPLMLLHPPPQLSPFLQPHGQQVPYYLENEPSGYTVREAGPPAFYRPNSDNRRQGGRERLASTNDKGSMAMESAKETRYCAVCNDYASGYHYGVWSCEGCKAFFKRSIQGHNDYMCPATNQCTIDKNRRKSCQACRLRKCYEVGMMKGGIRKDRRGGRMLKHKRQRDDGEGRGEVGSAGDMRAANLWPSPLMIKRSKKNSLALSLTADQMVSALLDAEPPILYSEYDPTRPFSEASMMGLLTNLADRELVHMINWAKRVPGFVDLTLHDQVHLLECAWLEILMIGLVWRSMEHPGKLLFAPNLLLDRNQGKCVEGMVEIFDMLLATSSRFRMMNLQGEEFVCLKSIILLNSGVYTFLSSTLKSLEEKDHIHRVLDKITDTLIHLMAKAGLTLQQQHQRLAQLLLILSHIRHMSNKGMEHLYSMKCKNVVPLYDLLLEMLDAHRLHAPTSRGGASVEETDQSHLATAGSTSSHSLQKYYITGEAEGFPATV
Sequence of Peroxisome proliferator-activated receptor delta (Homo sapiens) (Q03181 whole entry, looked up): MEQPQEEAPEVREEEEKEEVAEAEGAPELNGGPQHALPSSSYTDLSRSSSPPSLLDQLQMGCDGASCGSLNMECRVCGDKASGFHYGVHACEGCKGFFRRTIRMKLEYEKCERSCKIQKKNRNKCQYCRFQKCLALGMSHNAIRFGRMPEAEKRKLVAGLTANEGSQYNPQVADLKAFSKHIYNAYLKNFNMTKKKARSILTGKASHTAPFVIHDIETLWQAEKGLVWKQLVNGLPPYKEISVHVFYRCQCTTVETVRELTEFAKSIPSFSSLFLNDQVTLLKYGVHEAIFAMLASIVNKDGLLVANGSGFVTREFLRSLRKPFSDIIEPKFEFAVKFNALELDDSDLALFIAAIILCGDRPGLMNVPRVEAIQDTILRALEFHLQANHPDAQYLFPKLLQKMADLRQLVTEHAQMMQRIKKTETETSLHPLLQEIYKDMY
Sequence of Thyroid hormone receptor beta (Homo sapiens) (P10828 whole entry, looked up): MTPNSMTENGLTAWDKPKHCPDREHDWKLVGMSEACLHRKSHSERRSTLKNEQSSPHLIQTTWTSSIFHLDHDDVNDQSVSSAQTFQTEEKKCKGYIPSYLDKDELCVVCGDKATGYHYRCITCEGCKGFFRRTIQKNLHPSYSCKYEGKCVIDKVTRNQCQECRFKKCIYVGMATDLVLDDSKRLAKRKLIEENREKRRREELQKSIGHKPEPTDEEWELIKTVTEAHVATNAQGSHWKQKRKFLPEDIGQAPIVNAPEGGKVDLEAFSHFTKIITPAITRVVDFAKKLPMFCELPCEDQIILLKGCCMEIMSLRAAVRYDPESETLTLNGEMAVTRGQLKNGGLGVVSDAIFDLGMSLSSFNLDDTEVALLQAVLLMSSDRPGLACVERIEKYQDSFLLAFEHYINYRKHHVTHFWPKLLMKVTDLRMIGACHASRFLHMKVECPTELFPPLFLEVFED
Sequence of Peroxisome proliferator-activated receptor alpha (Homo sapiens) (Q07869 whole entry, looked up): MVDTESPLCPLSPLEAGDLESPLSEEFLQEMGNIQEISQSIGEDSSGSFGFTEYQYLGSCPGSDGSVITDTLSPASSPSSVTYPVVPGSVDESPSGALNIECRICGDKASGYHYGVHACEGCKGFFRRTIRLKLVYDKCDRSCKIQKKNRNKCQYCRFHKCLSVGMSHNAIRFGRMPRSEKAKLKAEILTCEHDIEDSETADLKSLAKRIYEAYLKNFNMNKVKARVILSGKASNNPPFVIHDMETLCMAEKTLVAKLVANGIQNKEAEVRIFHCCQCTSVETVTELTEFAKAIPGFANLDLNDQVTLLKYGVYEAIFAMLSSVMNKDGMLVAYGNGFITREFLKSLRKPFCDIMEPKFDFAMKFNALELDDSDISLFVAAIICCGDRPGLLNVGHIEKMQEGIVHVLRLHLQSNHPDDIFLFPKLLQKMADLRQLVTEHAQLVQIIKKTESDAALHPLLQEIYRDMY
Sequence of Nuclear receptor subfamily 1 group I member 2 (Rattus norvegicus) (Q9R1A7 whole entry, looked up): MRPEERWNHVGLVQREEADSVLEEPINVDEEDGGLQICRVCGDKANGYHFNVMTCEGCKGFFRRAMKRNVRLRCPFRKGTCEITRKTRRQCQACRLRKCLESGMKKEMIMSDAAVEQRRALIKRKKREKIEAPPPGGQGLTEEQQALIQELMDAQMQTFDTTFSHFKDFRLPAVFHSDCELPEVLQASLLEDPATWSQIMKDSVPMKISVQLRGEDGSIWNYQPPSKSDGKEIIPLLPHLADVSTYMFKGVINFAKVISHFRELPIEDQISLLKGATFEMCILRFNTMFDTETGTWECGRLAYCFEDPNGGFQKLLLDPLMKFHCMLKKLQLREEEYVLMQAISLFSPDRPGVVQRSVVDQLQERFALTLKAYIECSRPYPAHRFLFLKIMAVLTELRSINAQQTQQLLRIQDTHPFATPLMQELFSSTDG
Sequence of Vitamin D3 receptor (Homo sapiens) (P11473 whole entry, looked up): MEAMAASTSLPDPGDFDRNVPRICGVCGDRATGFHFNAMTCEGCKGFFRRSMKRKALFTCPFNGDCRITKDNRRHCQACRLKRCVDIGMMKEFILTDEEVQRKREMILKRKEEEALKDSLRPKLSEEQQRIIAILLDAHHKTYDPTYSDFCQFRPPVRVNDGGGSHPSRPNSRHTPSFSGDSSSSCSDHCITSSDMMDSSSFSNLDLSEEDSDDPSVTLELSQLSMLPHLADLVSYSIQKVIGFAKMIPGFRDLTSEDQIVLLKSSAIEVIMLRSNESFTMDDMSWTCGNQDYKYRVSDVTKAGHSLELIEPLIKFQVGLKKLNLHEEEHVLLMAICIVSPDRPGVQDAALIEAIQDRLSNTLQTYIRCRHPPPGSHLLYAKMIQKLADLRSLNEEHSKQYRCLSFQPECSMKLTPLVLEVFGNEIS
Sequence of Peroxisome proliferator-activated receptor gamma (Homo sapiens) (P37231 whole entry, looked up): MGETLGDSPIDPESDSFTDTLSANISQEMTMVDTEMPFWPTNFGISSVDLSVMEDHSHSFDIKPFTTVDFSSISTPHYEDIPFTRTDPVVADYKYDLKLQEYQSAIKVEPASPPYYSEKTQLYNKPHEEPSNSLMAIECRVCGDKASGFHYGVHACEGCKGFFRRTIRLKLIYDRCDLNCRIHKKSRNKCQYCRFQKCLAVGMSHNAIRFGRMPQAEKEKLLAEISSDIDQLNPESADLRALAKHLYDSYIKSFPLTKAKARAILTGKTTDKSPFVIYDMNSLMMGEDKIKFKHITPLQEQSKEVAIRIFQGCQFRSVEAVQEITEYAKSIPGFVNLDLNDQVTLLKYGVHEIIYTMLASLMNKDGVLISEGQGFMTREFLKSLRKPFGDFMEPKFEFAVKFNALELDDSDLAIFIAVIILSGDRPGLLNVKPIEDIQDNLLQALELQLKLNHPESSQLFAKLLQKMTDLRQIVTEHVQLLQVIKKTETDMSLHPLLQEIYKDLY

As for `CCc1ccc(C(=O)NN(C(=O)c2cc(C)cc(C)c2)C(C)(C)C)cc1`, the Potency result in assay [1], in assay [2], in assay [4], in [6], in assay [7] and in [12] was “inactive” each time. Besides, the Potency entry in [14] was “inactive”. Moreover, the molecule was called inactive in assay [3] and in assay [5]. Further, the activity change % (negative = inhibition) in [8] is 18% (inactive). Besides, the figures for the activation in assay [9] and in [10] were 3.11% (inactive) and 1.38% (inactive), respectively. Further, the values for the max response in assay [11] and in [13] were -0.946% (inactive) and -4.5% (inactive), respectively.
Turning to `COc1cnc(OC)n2nc(NS(=O)(=O)c3c(OCC(F)F)cccc3C(F)(F)F)nc12`, the Potency result in assay [1], in [2], in [4], in assay [15], in assay [7] and in [12] was “inactive” in each case. In [14], the Potency entry is “inactive”. Also, in assay [3], the molecule was classed as inactive. Moreover, the max response was 8.71% in assay [16]; -13.9% (inactive) in assay [17]; -1.19% (inactive) in [11]; -2.64% (inactive) in assay [13]; -8.21% (inactive) in [18]; -1.36% (inactive) in [19]. Also, the activity change % (negative = inhibition) in assay [8] is 9.04% (inactive). Further, the activation in assay [9] was 1.45% (inactive); in assay [10], 0.743% (inactive).
For the molecule `CCOP(=S)(OCC)Oc1ccc(S(C)=O)cc1` (stereo unspecified), the Potency entry in assay [1], in assay [2], in [4], in assay [15], in assay [20] and in assay [6] was “inactive” throughout. Further, the Potency result in assay [7] and in [12] was “inactive” each time. In addition, the call in assay [3] and in assay [5] was inactive. Also, the max response was -3.81% in [16]; -34.4% (inactive) in [17]; -1.54% (inactive) in assay [11]; 6.57% (inactive) in [13]; -11.8% (inactive) in assay [18]; 7.38% (inactive) in assay [19]. Besides, the activity change % (negative = inhibition) in assay [8] was -4.14% (inactive). In addition, the activation in assay [10] is 14.8% (inactive).
As for `Nc1nc(N)nc(Cl)n1`, the Potency entry in assay [1], in [2], in assay [4], in assay [15], in [6] and in [7] was “inactive” each time. For the same molecule, the Potency result in [12] and in assay [14] was “inactive” in each case. Also, the max response is -6.94% and -9.26% and -7.48% in assay [16]; -8.75% (inactive) and -3.8% (inactive) and 6.06% (inactive) in assay [17]; 0.345% (inactive) and 0.412% (inactive) and -1.56% (inactive) in assay [11]; -27.2% (inactive) and -2.73% (inactive) and -17.4% (inactive) in assay [13]; -6.86% (inactive) and -11.8% (inactive) and -2.3% (inactive) in [18]; 0.0938% (inactive) and 1.1% (inactive) and -0.658% (inactive) in assay [19]. Besides, in [8], the activity change % (negative = inhibition) was -10% (inactive) and 5.94% (inactive) and 4.29% (inactive). For the same molecule, the activation is 14% (inactive) and -1.73% (inactive) in assay [9]; 0.466% (inactive) and 6.68% (inactive) and -2.27% (inactive) in assay [10].
On to `CCSC(C)CC1CC(=O)C(/C(CC)=N/OC/C=C/Cl)=C(O)C1` (stereo unspecified), for which the Potency entry in assay [1], in assay [4], in [15], in assay [20], in assay [7] and in assay [12] was “inactive” in each case. Also, in assay [14], the Potency result was “inactive”. Moreover, the result in assay [3] and in [5] was inactive. Moreover, the max response in assay [16] is -6.58%; in [17] it was 0.139% (inactive); in [11], 0.0996% (inactive); in assay [13] it was -19.5% (inactive); in [18], -16.3% (inactive). In assay [8], the activity change % (negative = inhibition) was -26.3% (inactive). Further, the activation was -5.66% (inactive) in assay [9] and -2.18% (inactive) in assay [10].
As to `O=P(OCC(Br)CBr)(OCC(Br)CBr)OCC(Br)CBr` (stereo unspecified), the Potency in [1] is 35.5 µM [inhibitor] (active). Also, the activity change % (negative = inhibition) in assay [8] was -25.3% (inactive). Moreover, the activation in [9] was 10.6% (inactive). Besides, the max response in assay [11] was -0.385% (inactive); in [13], -25.3% (inactive); in assay [19], 0.175% (inactive). The Potency entry in assay [12] and in assay [14] was “inactive” each time.
